Records with an inconclusive call do not appear. A call without a number means that no potency is given here. Some compounds were tested as several samples or in several runs, with calls that do not always agree. Active and inactive are the calls of the source. Unless noted, the call rests on the fitted dose curve; in most records, active means well fitted curve in the direction sought with a large enough effect in the repeat runs; inconclusive means weak or mixed curves; inactive means no such curve, though single readings can be large; an effect the other way counts as inactive or inconclusive.
Tests used:
[1] = A CellTox Green Cytotoxicity Assay to monitor cytotoxicity in HEK293 cells - 32 hour (AID 1224881); further: nearly all actives have a fitted effect of over 40% in size
In short: (§1)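 Fluorescence from a DNA-binding dye excluded by viable cells was measured repeatedly in the same HEK293 wells (600 cells/well) during continuous compound exposure at 37 C. Each assay gives one read point: 0, 8, 16, 24, 32 or 40 h.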

[2] = A CellTox Green Cytotoxicity Assay to monitor cytotoxicity in HepG2 cells - 0 hour (AID 1224882); further: nearly all actives have a fitted effect of over 35% in size
In short: (§2)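 Real-time cytotoxicity: fluorescence of a cell-impermeant cyanine dye binding DNA of dead HepG2 cells, measured repeatedly (0–40 h) during compound exposure at 37 C. Cells seeded 600/well with reagent, dosed after 5 h.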

[3] = A CellTox Green Cytotoxicity Assay to monitor cytotoxicity in HepG2 cells - 32 hour (AID 1224883); further: nearly all actives have a fitted effect of over 50% in size; further: potency means the concentration at half of the fitted maximal effect
In short: as §2

[4] = A CellTox Green Cytotoxicity Assay to monitor cytotoxicity in HEK293 cells - 8 hour (AID 1224884); further: nearly all actives have a fitted effect of over 35% in size
In short: as §1

[5] = qHTS RealTime-Glo MT Cell Viability Assay in HepG2 cells - 16 hour (AID 1224885); further: nearly all actives have a fitted effect of over 50% in size
In short: (§3)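 Viability was tracked continuously by NanoLuc luminescence from prosubstrate reduced by living HepG2 cells, at successive time points over 40 h of compound exposure. Cells with reagent were preincubated 5 h at 37 °C before compound addition.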

[6] = qHTS RealTime-Glo MT Cell Viability Assay in HEK293 cells - 8 hour (AID 1224887); further: top concentration of the series differs between compounds; nearly all actives have a fitted effect of over 50% in size
In short: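 Luminescence, which tracks viable cell number through reduction of the prosubstrate to a NanoLuc substrate, was read over continuous 37 C culture. Cells (600/well) were premixed with reagent and rested 5 h before 23 nL of compound in DMSO was pinned.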

[7] = A CellTox Green Cytotoxicity Assay to monitor cytotoxicity in HEK293 cells - 16 hour (AID 1224888); further: nearly all actives have a fitted effect of over 35% in size
In short: as §1

[8] = A CellTox Green Cytotoxicity Assay to monitor cytotoxicity in HepG2 cells - 8 hour (AID 1224890); further: nearly all actives have a fitted effect of over 45% in size
In short: as §2

[9] = qHTS assay to identify small molecule antagonists of the estrogen receptor alpha (ER-alpha) signaling pathway using the BG1 cell line in the presence of 0.1 nM 17-beta-estradiol - cell viability counter screen (AID 1259241); further: nearly all actives have a fitted effect of over 40% in size
In short: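 Cytotoxicity counter-screen: live-cell protease activity measured by fluorescence (30 min reagent step) in the same wells. Cells were VM7Luc4E2 with endogenous ER-alpha and ERE-driven luciferase, treated 22 hr at 37C alongside 0.1 nM 17beta-estradiol final.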

[10] = qHTS assay to identify small molecule antagonists of the androgen receptor (AR) signaling pathway using the MDA cell line in the presence of 0.5 nM R1881 - cell viability counter screen (AID 1259242); further: nearly all actives have a fitted effect of over 45% in size
In short: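 Live-cell protease activity was measured by CellTiter-Fluor fluorescence after 30 min. Before that, MDA-kb2 MMTV-luciferase cells had 16 hr at 37C without CO2, exposed to test compounds and 0.5 nM R1881 final.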

[11] = molecular target: Androgen receptor (Homo sapiens) (UniProt P10275); assay: qHTS assay to identify small molecule antagonists of the androgen receptor (AR) signaling pathway using the MDA cell line in the presence of 0.5 nM R1881 (AID 1259243); further: nearly all actives have a fitted effect of over 50% in size
Chain of Androgen receptor (Homo sapiens) (P10275 whole entry, looked up): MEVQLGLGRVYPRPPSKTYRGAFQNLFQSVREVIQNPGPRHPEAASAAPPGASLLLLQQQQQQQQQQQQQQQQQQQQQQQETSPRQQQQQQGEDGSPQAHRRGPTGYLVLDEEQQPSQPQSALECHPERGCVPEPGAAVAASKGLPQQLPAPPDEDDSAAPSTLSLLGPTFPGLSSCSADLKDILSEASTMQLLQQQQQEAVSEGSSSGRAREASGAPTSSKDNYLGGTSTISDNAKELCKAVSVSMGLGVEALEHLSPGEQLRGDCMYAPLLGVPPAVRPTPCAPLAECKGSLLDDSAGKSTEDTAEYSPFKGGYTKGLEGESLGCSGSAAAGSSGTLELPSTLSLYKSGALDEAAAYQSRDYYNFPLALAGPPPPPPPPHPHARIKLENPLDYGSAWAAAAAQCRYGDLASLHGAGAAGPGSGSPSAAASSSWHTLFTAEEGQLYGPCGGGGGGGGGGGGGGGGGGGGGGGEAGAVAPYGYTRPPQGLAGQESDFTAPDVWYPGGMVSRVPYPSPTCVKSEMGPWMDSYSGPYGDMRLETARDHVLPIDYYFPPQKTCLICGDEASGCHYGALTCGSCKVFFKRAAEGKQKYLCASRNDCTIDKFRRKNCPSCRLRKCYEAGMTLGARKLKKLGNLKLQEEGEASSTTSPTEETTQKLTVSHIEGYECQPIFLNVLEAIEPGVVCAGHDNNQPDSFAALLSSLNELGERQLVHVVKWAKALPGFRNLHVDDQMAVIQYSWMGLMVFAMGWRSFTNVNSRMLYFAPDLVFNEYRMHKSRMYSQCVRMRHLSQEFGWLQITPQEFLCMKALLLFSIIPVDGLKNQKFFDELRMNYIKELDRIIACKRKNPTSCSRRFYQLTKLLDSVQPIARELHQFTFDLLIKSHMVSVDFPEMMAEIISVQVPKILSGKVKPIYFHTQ
In short: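 Luminescent reporter readout (ONE-Glo, 30 min, room temperature) after 16 hr co-treatment of MDA-kb2 cells with test compounds and 0.5 nM R1881 final, at 37C without CO2. The MMTV-driven luciferase responds to both AR and GR.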

[12] = molecular target: Estrogen receptor (Homo sapiens) (UniProt P03372); assay: qHTS assay to identify small molecule antagonists of the estrogen receptor alpha (ER-alpha) signaling pathway using the BG1 cell line in the presence of 0.1 nM 17-beta-estradiol (AID 1259244); further: nearly all actives have a fitted effect of over 50% in size
Chain of Estrogen receptor (Homo sapiens) (P03372 whole entry, looked up): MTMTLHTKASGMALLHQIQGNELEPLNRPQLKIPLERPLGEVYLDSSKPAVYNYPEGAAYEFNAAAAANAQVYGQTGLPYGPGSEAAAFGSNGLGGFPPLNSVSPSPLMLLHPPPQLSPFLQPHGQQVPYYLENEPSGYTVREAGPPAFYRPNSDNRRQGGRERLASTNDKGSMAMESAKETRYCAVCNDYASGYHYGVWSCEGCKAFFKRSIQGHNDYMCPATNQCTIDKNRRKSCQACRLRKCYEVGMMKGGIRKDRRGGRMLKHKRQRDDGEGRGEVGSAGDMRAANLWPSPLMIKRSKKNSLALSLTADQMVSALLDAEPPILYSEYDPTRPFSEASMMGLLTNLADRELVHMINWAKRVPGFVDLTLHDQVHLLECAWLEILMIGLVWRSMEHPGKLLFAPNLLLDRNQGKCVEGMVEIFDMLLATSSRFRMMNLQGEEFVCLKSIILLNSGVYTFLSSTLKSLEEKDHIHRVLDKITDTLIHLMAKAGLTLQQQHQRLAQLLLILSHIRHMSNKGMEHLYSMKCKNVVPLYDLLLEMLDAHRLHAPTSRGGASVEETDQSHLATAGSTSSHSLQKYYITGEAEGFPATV
In short: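 Luciferase luminescence (ONE-Glo, 30 min at room temperature) was read after 22 hr at 37C exposure to compounds plus 17beta-estradiol at 0.1 nM final. Cells were VM7Luc4E2 with endogenous ER-alpha and an ERE-driven luciferase, pre-cultured 5 days in hormone-depleted medium.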

[13] = qHTS assay to identify small molecule HDAC inhibitors (AID 1259364); further: top concentration of the series differs between compounds; nearly all actives have a fitted effect of over 45% in size
In short: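 Luminescence read after 30 min room-temperature HDAC-Glo incubation measures cellular class I/II HDAC activity. Compounds were applied for 2 hr at 37 C to HCT-116 wild-type cells seeded the day before.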

[14] = qHTS assay to identify small molecule HDAC inhibitors - cell viability counter screen (AID 1259365)
In short: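 CellTiter-Glo luminescence (30 min, room temperature) reported viability after a 2 h compound exposure at 37 C. Cells: wild-type HCT-116, 1,500 per well, seeded the night before.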

[15] = qHTS assay to identify small molecule agonists of the sonic hedgehog signaling (Shh) pathway - cell viability counter screen (AID 1259366); further: nearly all actives have a fitted effect of over 50% in size
In short: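 Cytotoxicity counter screen: CellTiter-Fluor reagent added after 23 h compound exposure, then 1 h at 37C and fluorescence read. Cells were 3T3 Gli1-Luc, seeded 2,000 per well and dosed 4 h post-plating.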

[16] = qHTS assay to identify small molecule antagonists of the sonic hedgehog signaling (Shh) pathway - cell viability counter screen (AID 1259367); further: nearly all actives have a fitted effect of over 55% in size
In short: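 Viability was read by CellTiter-Fluor fluorescence in the same wells, reagent added 23 hr into compound treatment and incubated 1 hr at 37C. The 3T3 Gli1-Luc reporter cells (2,000/well) received conditioned medium after compound and ran 24 hr.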

[17] = qHTS assay to identify small molecule agonists of the sonic hedgehog signaling (Shh) pathway (AID 1259368; calls by dose curve;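 further: NIH/3T3-derived 3T3Gli1-Luc cells carrying a stable Gli1-driven firefly luciferase reporter; series mostly up to about 92 µM; nearly all actives have a fitted effect of over 15% in size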)
In short: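 Luminescence was read after 30 min at room temperature with luciferase reagent. Before that, 3T3Gli1-Luc cells (NIH/3T3 clone, stable Gli1-Luc reporter; 2,000/well) were exposed to compounds for 24 hr at 37C, 5% CO2, compounds being added 4 hr post-plating.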

[18] = qHTS RealTime-Glo MT Cell Viability Assay in HepG2 cells - 0 hour (AID 1224889); further: nearly all actives have a fitted effect of over 50% in size
In short: as §3

[19] = qHTS RealTime-Glo MT Cell Viability Assay in HEK293 cells - 24 hour (AID 1224886)
In short: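 Viability tracked continuously by luminescence as live cells reduce a prosubstrate for NanoLuc; HEK293 cells preincubated 5 h, compound-treated at 37 C, and read at 0, 8, 16, 24, 32 and 40 h.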

[20] = qHTS assay to identify small molecule phospholipidosis (PLD) inducers (AID 1259344; active means well fitted curve in the direction sought with a large enough effect; an effect the other way counts as inactive or inconclusive)
In short: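 Phospholipid accumulation was scored by imaging: fixed, Hoechst-counterstained HepG2 cells stained with LipidTOX Red after 24 h compound exposure at 37 C. Read-outs were pit count and pit intensity per well or per cell, with amiodarone and DMSO controls.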

Structure (SMILES)	Potency [1]	Potency [2]	Potency [3]	Potency [4]	Potency [5]	Potency [6]	Potency [7]	Potency [8]	outcome [9]	Potency [10]	Potency [11]	outcome [12]	Potency [13]	outcome [14]	Potency [15]	Potency [16]	outcome [17]	Potency [18]	Potency [19]	Potency [20]
CCCCNC(=O)NCCCC	inactive	inactive	inactive	inactive	inactive	inactive	inactive	inactive	inactive	inactive	inactive	inactive	inactive	inactive	inactive	inactive	inactive			
OC[C@]1(O)OC[C@@H](O)[C@H](O)[C@@H]1O	inactive	inactive	inactive	inactive	inactive	inactive	inactive	inactive	inactive	inactive			inactive	inactive	inactive		inactive	inactive		
Cc1cc(O)cc2c1O[C@](C)(CCC[C@H](C)CCC[C@H](C)CCCC(C)C)CC2	inactive	inactive	inactive	inactive	inactive	inactive		inactive	inactive	inactive		inactive	inactive	inactive	inactive				inactive	inactive
O=C1CCCCCCCCCCCN1	inactive	inactive	inactive	inactive	inactive	inactive		inactive	inactive	inactive		inactive	inactive	inactive	inactive	inactive			inactive	
O=C(O)Cc1ccc(CCNS(=O)(=O)c2ccc(Cl)cc2)cc1	inactive	inactive	inactive	inactive	inactive	inactive			inactive	inactive		inactive	inactive	inactive	inactive		inactive	inactive	inactive	inactive
NS(=O)(=O)c1cc2c(cc1Cl)NC(C1CC3C=CC1C3)NS2(=O)=O (stereo unspecified)	inactive	inactive	inactive	inactive	inactive		inactive	inactive	inactive	inactive	inactive	inactive	inactive	inactive	inactive	inactive	inactive	inactive		inactive
Cc1[nH]c(=O)c(C#N)cc1-c1ccc2nccn2c1	inactive	inactive	inactive	inactive	inactive	inactive	inactive	inactive	inactive	inactive			inactive	inactive	inactive	inactive	inactive			inactive
NC(=O)c1ccc([N+](=O)[O-])cc1	inactive	inactive	inactive	inactive	inactive	inactive		inactive	inactive	inactive			inactive	inactive	inactive	inactive	inactive	inactive	inactive	
CC(C)c1cc2c(cc1S(=O)(=O)O)[C@@]1(C)CCC[C@@](C)(C(=O)O)[C@@H]1CC2	inactive	inactive	inactive	inactive	inactive	inactive		inactive	inactive	inactive		inactive	inactive	inactive	inactive		inactive	inactive	inactive	inactive
CN1CCN(c2cc3c(cc2F)c(=O)c(C(=O)O)cn3-c2ccc(F)cc2)CC1	inactive	inactive	inactive	inactive	inactive	inactive	inactive		inactive	inactive	inactive			inactive	inactive	inactive		inactive		inactive
N#Cc1ccc(C2CCCc3cncn32)cc1 (stereo unspecified)	inactive	inactive	inactive	inactive	inactive	inactive	inactive	inactive	inactive	inactive		inactive	inactive	inactive	inactive	inactive	inactive	inactive		
O=C1CCCC(=O)C1	inactive	inactive	inactive	inactive	inactive	inactive	inactive	inactive	inactive	inactive			inactive	inactive	inactive	inactive	inactive	inactive		
CN(C(=O)c1c(O)c2ccccc2n(C)c1=O)c1ccccc1	inactive	inactive	inactive	inactive	inactive	inactive		inactive	inactive	inactive			inactive	inactive			inactive		inactive	inactive
CC(C)(O)C(=O)c1ccccc1	inactive	inactive	inactive	inactive	inactive	inactive		inactive	inactive	inactive	inactive	inactive	inactive	inactive	inactive	inactive		inactive	inactive	
CCCCOCCOCCOCc1cc2c(cc1CCC)OCO2	inactive	inactive	22.1 µM (active) and inactive	inactive	inactive	inactive		inactive	inactive	inactive	inactive		inactive	inactive			inactive	inactive	inactive	inactive
Cn1c(N)c(N=O)c(=O)n(C)c1=O	inactive	inactive	inactive	inactive	inactive	inactive		inactive	inactive	inactive			inactive	inactive	inactive	inactive	inactive	inactive	inactive	

Source: PubChem BioAssay (Tox21)
